Test results: PubChem BioAssay AID1159580 (chemical genetic matrix, 2015)
Hit rate of the full screen: of about 5,500 compounds, about 2,000 (36%) were called active. Not shown: some 18% with an inconclusive outcome. No stated cut-off is given here; in the data, active means normalized growth mostly below about 0.91 (no sharp cut-off); inconclusive means no clear call, values can overlap the other calls; inactive means mostly above about 0.92. The list shows a part of the results.

Test: chemical genetic growth profiling, strain panel (AID 1159580);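 further: tested at 20 µM; growth read once vehicle control cultures reached saturation at 30 °C; 1 = growth at the plate median or of vehicle wells; lower values mean less growth of the strain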
Conditions: S. cerevisiae deletion strains, growth OD

Measured: normalized growth

CC1CCN=C(N)S1 (centres undefined)
inactive: locus YAL013W, strain DEP1, hits give low values 0.997 | locus YAL040C, strain CLN3, hits give low values 0.98 | locus YER002W, strain NOP16, hits give low values 1 | locus YNL153C, strain GIM3, hits give low values 0.947 | locus YNL175C, strain NOP13, hits give low values 0.991 | locus YNL197C, strain WHI3, hits give low values 0.99 | locus YNL224C, strain SQS1, hits give low values 1.02 | locus YOR083W, strain WHI5 (second series), hits give low values 0.962 | locus YPL241C, strain CIN2, hits give low values 0.978
